The sample as a whole holds a higher share of hits than the screen did.
12-LOX inh = ALOX12 (human) lipoxygenase inhibition; purified 12hLO, xylenol orange hydroperoxide absorbance; Potency, µM (titrated, usually from 108 µM), for the others: at the highest dose activity change, negative = inhibition, hits mostly inhibitors; hit rate 1.1% among 580,000; also: potency is read from the fitted curve at half-maximal effect
Target sequence (P18054 whole entry, looked up): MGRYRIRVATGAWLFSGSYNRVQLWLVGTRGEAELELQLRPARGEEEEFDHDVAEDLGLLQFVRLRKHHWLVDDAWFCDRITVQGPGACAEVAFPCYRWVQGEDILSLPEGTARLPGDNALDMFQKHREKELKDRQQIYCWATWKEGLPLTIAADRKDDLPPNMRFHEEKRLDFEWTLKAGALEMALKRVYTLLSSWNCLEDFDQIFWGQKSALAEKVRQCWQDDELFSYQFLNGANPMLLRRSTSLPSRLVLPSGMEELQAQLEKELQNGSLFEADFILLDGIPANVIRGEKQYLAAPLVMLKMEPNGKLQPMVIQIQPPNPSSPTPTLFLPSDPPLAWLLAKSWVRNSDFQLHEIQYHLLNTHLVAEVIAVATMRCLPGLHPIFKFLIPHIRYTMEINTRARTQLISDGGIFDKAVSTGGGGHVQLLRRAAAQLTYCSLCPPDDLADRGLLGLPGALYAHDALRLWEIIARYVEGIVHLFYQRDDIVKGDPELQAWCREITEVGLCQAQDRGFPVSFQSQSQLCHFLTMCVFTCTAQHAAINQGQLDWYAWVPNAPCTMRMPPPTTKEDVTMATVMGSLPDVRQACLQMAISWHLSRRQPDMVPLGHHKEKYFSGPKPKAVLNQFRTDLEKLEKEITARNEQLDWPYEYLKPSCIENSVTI
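Purified human 12hLO (150 nM final) in 25 mM Hepes, 0.01% Triton X-100, pH 7.0 was preincubated 15 min at room temperature with compound. Then 40 uM arachidonic acid was added, 30 min. Hydroperoxide was read by Fe-XO absorbance ratio 573/405 nm.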
IL1B secr inh = inflammasome signaling inhibition, IL-1 beta readout; THP-1 LPS/ATP IL-1B secretion, AlphaLISA, 16 h; active compounds read low; activity change, % at 57.5 µM; hit rate 4.7% among 360,000; AID 743279; in the data active = activity change below about -50%; inconclusive = mostly about -30% to -49%
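THP-1 cells pretreated 1 hr with compounds (up to 57.5 uM final), then stimulated with LPS (250 ng/mL final) plus ATP (1.25 mM final); secreted IL-1B measured by AlphaLISA after 16 hr, decreased signal indicating inhibition.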
DT40 TDP1 no CPT = qHTS for Inhibitors of human tyrosyl-DNA phosphodiesterase 1 (TDP1): qHTS in cells in absence of CPT; Potency, µM (top dose mostly 46.2 µM), without a hit: at the top dose activity change, negative = growth inhibition, actives largely listed as inhibitors; hit rate 15% among 420,000; DT40 Tdp1-/- hTDP1 cells, no CPT, ATP luminescence, 48 h; AID 686978, 2013; also: potency is read from the fitted curve at half-maximal effect; nearly all actives have a fitted effect of over 55% in size
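Seeded 400 DT40-hTDP1 cells/well (vehicle DMSO, no 20 nM CPT); pinned compounds; ≥48 hr at 37 °C; CellTiter-Glo luminescence as viability measure.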
DT40 TDP1 CPT = growth inhibition of DT40 Tdp1-/-;hTDP1 cells with camptothecin (screen for TDP1 inhibitors) | chicken DT40 Tdp1-/-;hTDP1 cells + 20 nM CPT, ATP luminescence, 48 h | Potency, µM (doses to about 46.2 µM), without a hit: top-dose activity change, negative = growth inhibition, hits mostly inhibitors | hit rate 12% among 420,000; also: potency is read from the fitted curve at half-maximal effect; nearly all actives have a fitted effect of over 55% in size
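Cell growth measured by CellTiter-Glo luminescence after a minimum 48 h, 37 C compound exposure with 20 nM CPT in Tdp1-knockout DT40 cells stably expressing hTDP1, seeded 400/well; qHTS titration format.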
HT1080NT lethal = kills 2HG-producing HT-1080-NT fibrosarcoma cells. Potency, µM (top dose mostly 46.1 µM), for the others: at the top dose activity, negative = less viability, hits mostly cytotoxic. hit rate 1.6% among 360,000. HT-1080-NT fibrosarcoma viability, CellTiter-Glo ATP luminescence, 48 h;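 also: NT is the 2HG producing partner of a matched IDH1 knockdown line; potency is read from the fitted curve at half-maximal effect; 0% = DMSO-treated cells and -100% = media-only wells without cells; nearly all actives have a fitted effect of over 55% in size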
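Viability by CellTiter-Glo luminescence after 48 h compound exposure at 37C of HT-1080-NT cells (750/well, RPMI, 5% FBS). % activity scaled between DMSO wells and medium-only wells, then curve-fitted and categorized by curve class.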
HT1080 IDH1KD tx = HT-1080 IDH1 knockdown cell toxicity (counter line); HT-1080 IDH1 knockdown viability, ATP luminescence, 48 h; Potency, µM (titrated, usually from 46.1 µM), for inactives: at the highest dose activity, negative = toxicity, hits mostly cytotoxic; hit rate 2% among 360,000;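 also: potency is read from the fitted curve at half-maximal effect; 0% = DMSO wells and -100% = cell-free medium wells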
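% activity derives from luminescence (CellTiter-Glo), normalised to DMSO and no-cell wells. HT-1080-IDH1KD cells, 750/well, had 48 h compound exposure at 37 °C.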
* = called active by the depositor; ? = inconclusive; . = not tested or not shown; [ ] = remark or other dose. Unless noted, calls follow the shape of the dose curve; as a rule, active = well fitted curve in the direction sought with a large enough effect; inconclusive = small, poorly fitted or top-dose-only effect, or another doubt; inactive = no such curve, though single readings can be large; an effect the other way counts as inactive or inconclusive. Unless noted, % is scaled to controls: 0 for no effect and ±100 for the full control effect.

SMILES	12-LOX inh	IL1B secr inh	DT40 TDP1 no CPT	DT40 TDP1 CPT	HT1080NT lethal	HT1080 IDH1KD tx
CCN(c1ccccc1)S(=O)(=O)c1cc(C(=O)OCC(=O)c2c(N)n(C)c(=O)n(C)c2=O)ccc1C	-19.3%	0.0	23.1µM*	9.2µM*	-2.7%	-2.9%
CCCCC(NC(C)=O)c1nc2ccccc2[nH]1 (stereo not drawn)	2.6%	15.6	-6.1%	0.6%	2.0%	-7.1%
CC(C)(C)[C@@H]1COC(=O)[C@@H](NC(=O)OCC2c3ccccc3-c3ccccc32)C/C=C\C[C@@H](CC(=O)NCCO)C(=O)N1	-1.4%	30.3	11.6µM*	18.4µM*	6.5%	-2.1%
CC1=NN(c2ccccc2)C(=O)/C1=C\C=C1/N(C)c2ccccc2C1(C)C	?	-85.5*	?	?	0.2%	1.9%
O=C(NC(=S)Nc1cccc(Cl)c1N1CCCCC1)c1ccco1	?	17.5	?	?	11.2µM*	?
Cc1ccc(C(c2c(NC(=O)c3ccco3)sc(C)c2C)N2CCOCC2)cc1 (stereo not drawn)	?	-2.6	?	?	11.4%	0.5%
COc1ccccc1-n1c(C)c(C)c2c1ncn1nc(CSc3nc4ccccc4o3)nc21	-6.6%	.	.	.	.	.
CN(C(=O)COC(=O)c1ccccc1NCCO)C1CCS(=O)(=O)C1 (stereo not drawn)	3.5%	5.2	-0.7%	-0.7%	6.8%	9.0%
Cn1c(NCc2cccnc2)nc2cc(-c3cccc(C(=O)NCCO)c3)sc2c1=O	3.4%	?	-22.7%	9.2µM*	-13.0%	-13.6%
OC(c1ccccc1)c1nc(-c2cc(F)cc(F)c2)cs1 (stereo not drawn)	-4.8%	-8.2	?	?	?	?
Cc1cccc(N2CC(C(=O)Nc3nnc(SCCC4OCCO4)s3)CC2=O)c1 (stereo not drawn)	8.91µM*	0.0	2.7%	-7.1%	-3.0%	0.5%
O=C(c1ccc(N2CCOCC2)nc1)N1CCC(Cn2cccn2)CC1	30.5%	.	.	.	.	.
COc1ccc(CCNC(=O)CCCn2c(=O)c3cccn3c3ccc(F)cc32)cc1OC	-24.8%	.	11.6µM*	14.6µM*	.	.
COc1cccc(OC)c1C(=O)Nc1ccc2c(c1)N(C(C)=O)CCC2	-8.5%	.	-4.0%	-2.3%	.	.
Cc1ccccc1N1C(N)=NC(N)=NC1(C)C	-5.8%	-17.4	?	-2.3%	8.8%	13.2%
O=S(=O)(NCCc1csc2nc(-c3ccc(F)cc3)nn12)c1ccc(Br)cc1	-0.4%	.	?	?	.	.
O=[N+]([O-])c1ccc(NC(=S)Nc2ccc3c(c2)CCC3)cc1	39.8µM*	.	.	.	.	.
O=C(Nc1ccccc1)N1CCC2(CC1)CC(N(C(=O)c1ccccc1)C1CC1)CCO2 (stereo not drawn)	33.0%	.	.	.	.	.
COc1ccc(CN2CCC[C@]3(N[C@H](c4ccc(C(F)(F)F)cc4)[C@@H]4C(=O)N(Cc5ccccc5)C(=O)[C@@H]43)C2=O)cc1	?	-16.0	?	?	-15.4%	-22.9%
C=CCSc1nc2ccccc2n1C(=O)/C=C/c1cc(OC)c(OC)c(OC)c1	3.7%	-104.1*	2.06µM*	2.31µM*	5.01µM*	2.24µM*
COc1ccccc1-c1csc(C(C)(NC(C)=O)c2ccccc2)n1 (stereo not drawn)	-0.2%	0.0	?	16.4µM*	?	2.6%
Cc1cnccc1CN(C)Cc1cn(C)nc1-c1cccc(Cl)c1	0.0%	0.0	?	?	-7.5%	-8.8%
CCC1(C)CC(CC(=O)O)(c2ccccc2OC)CCO1 (stereo not drawn)	-10.2%	23.7	0.7%	10.9%	1.1%	2.0%[9.24 µM]
COc1ccc(CCNC(=O)c2ccc(CS(=O)(=O)Cc3cccc(C)c3)o2)cc1OC	-1.3%	-10.2	11.6µM*	20.6µM*	2.7%	-10.4%
CC1CCC2(CC1)OCC(C(=O)NCc1ccco1)N2C(=O)c1ccccc1F (stereo not drawn)	9.4%	.	.	.	.	.
SMILES	12-LOX inh	IL1B secr inh	DT40 TDP1 no CPT	DT40 TDP1 CPT	HT1080NT lethal	HT1080 IDH1KD tx
CCOC(=O)c1cn(-c2c(Cl)cccc2Cl)c2cc(Cl)c([N+](=O)[O-])cc2c1=O	-13.7%	-54.4*	16.4µM*	?	?	?
O=C1c2cccc3c([N+](=O)[O-])ccc(c23)C(=O)N1c1ccc(Cl)cn1	-34.9%	-91.9*	3.66µM*	3.26µM*	4.47µM*	1.58µM*
O=C(CCN1CCN(Cc2ccccc2)CC1)Nc1ccc(OCc2ccccc2)cc1	-9.5%	0.0	14.6µM*	?	-13.3%	-20.5%
O=[N+]([O-])c1ccc(S(=O)Cc2ccccc2)c([N+](=O)[O-])c1 (stereo not drawn)	?	-100.8*	0.581µM*	0.461µM*	16.4µM*	16.4µM*
Cc1cc(Nc2ccccc2)nc(NCc2ccccc2)n1	?	-88.2*	4.11µM*	8.2µM*	?	23.1µM*
CCOC(=O)C1(Cc2cccc(Cl)c2)CCCN(C(=O)CCSC)C1 (stereo not drawn)	?	8.4	?	?	0.2%	0.6%
NS(=O)(=O)c1ccc(CCNC(=O)Cc2ccccc2[N+](=O)[O-])cc1	-13.8%	30.1	-10.1%	-9.5%	-8.2%	-5.2%
COc1ccccc1OCCCCn1c(C2CC(=O)N(c3ccccc3Cl)C2)nc2ccccc21 (stereo not drawn)	-17.7%	.	-26.1%	?	.	.
CCCSc1ccc([C@H]2N[C@@](C)(C(=O)OC)[C@H]3C(=O)N(C)C(=O)[C@@H]23)cc1	?	13.4	-29.8%	-29.4%	10.2%	6.2%
COc1ccc(-c2nc3c4ccccc4ccn3c2Cc2cccc(Cl)c2)cc1OC	-18.6%	-10.4	?	?	?	?
CC(=O)Nc1ccc(NC(=O)COC(=O)C2CCN(/C=C/C(=O)C(F)(F)F)CC2)cc1	5.5%	.	.	.	.	.
CCOc1ccc(NC(=O)N(Cc2c[nH]c3ccccc23)C2CCCCC2)cc1	-7.6%	.	18.4µM*	8.2µM*	.	.
Cn1ccnc1C(NC(=O)c1nn(C)c(=O)c2ccccc12)c1cccc(F)c1 (stereo not drawn)	20.1%	.	.	.	.	.
O=C(NCCc1c[nH]c2ccccc12)Nc1ccccc1C(F)(F)F	-17.8%	.	?	23.1µM*	.	.
O=C(CN1C(=O)CSc2cc(S(=O)(=O)N3CCCCCC3)ccc21)NCCc1ccccc1	-4.1%	-62.0*	?	?	-0.3%	-2.7%
c1ccc(N2CCCCC2)c(Nc2nc3ccccc3n3cnnc23)c1	0.0%	57.6	20.6µM*	?	13.3%	0.8%

Assay outcomes as filed in PubChem BioAssay.
